From PubChem BioAssay (NCI) come the findings set out here.

This is part of a sample that, as a whole, favours compounds with a hit. Of some 83,000 tested, about 20% had one in any assay.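 96-well plates, one dose, 48 hours. Percent growth reported; active if below 10.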 A number with no mark means an inactive call. The source made the active and inactive calls.

Among the test systems are SR leukemia; RPMI-8226 leukemia; OVCAR-8 ovarian; OVCAR-5 ovarian; OVCAR-4 ovarian; SK-OV-3 ovarian; IGROV1 ovarian; OVCAR-3 ovarian; HS 578T breast; NCI/ADR-RES ovarian; T-47D breast; BT-549 breast; MDA-MB-435 melanoma; SW-620 colon; MCF7 breast; HCT-116 colon; HCC-2998 colon; KM12 colon.
Holding throughout (test): NCI-60 one-dose screen, 48 h (100 = growth as untreated, 0 = no growth, -100 = all killed)
Holding throughout (settings): 10 µM unless noted

On to `O=C(NCCCCCCNC(=O)OCc1ccc2c(Cl)cc(Cl)c(O)c2n1)OCc1ccc2c(Cl)cc(Cl)c(O)c2n1`, for which the growth was 4.84% (active) in the assay with SR leukemia; -17.4% (active) with RPMI-8226 leukemia; -32.6% (active) in the assay with OVCAR-8 ovarian; -89.6% (active) in the assay with OVCAR-5 ovarian; -56.9% (active) with OVCAR-4 ovarian; 42.9% with SK-OV-3 ovarian. The growth is -88.3% (active) with IGROV1 ovarian; -73.6% (active) with OVCAR-3 ovarian; -15.1% (active) with HS 578T breast; -12.5% (active) in the assay on NCI/ADR-RES ovarian; -48.5% (active) in the assay with T-47D breast; -14.4% (active) in the assay on BT-549 breast. The growth in the assay with MDA-MB-435 melanoma was -82.9% (active); in the assay with SW-620 colon, -62.8% (active); in the assay on MCF7 breast it was -36.7% (active); in the assay on HCT-116 colon it was -54.7% (active); in the assay on HCC-2998 colon it was -88.3% (active); in the assay on KM12 colon, -74.6% (active).

Regarding `O=C1/C(=C/c2cccc(Br)c2)COc2ccc(O)cc21`, the growth is 4.39% (active) with SR leukemia; -27.3% (active) in the assay with RPMI-8226 leukemia; 54.1% in the assay on OVCAR-8 ovarian; 89.8% in the assay on OVCAR-5 ovarian; 83.4% with OVCAR-4 ovarian; 115% in the assay on SK-OV-3 ovarian. Besides, the growth in the assay with IGROV1 ovarian is 78%; in the assay with OVCAR-3 ovarian, 49.1%; with HS 578T breast, 60.3%; with NCI/ADR-RES ovarian, 47.6%; in the assay with T-47D breast, 19.6%; in the assay on BT-549 breast it was 47.7%. Further, the growth was 25.1% in the assay with MDA-MB-435 melanoma; -21.2% (active) with SW-620 colon; 6.98% (active) with MCF7 breast; 6.67% (active) with HCT-116 colon; 86.2% in the assay with HCC-2998 colon; 28% with KM12 colon.

In the case of `COc1cc2c(c(OC)c1OC)C(=O)CC(c1cccc(C(=O)Nc3ccc(C#N)cc3)c1)O2` (configuration not stated), the growth with SR leukemia is 41.2%; with RPMI-8226 leukemia, 29.7%; with OVCAR-8 ovarian, 42.9%; in the assay on OVCAR-5 ovarian, 102%; in the assay on OVCAR-4 ovarian it was 55.2%; in the assay on SK-OV-3 ovarian, 104%. Further, the growth is 88.5% with IGROV1 ovarian; 74.5% in the assay with OVCAR-3 ovarian; 92.4% in the assay with HS 578T breast; 52.4% in the assay on NCI/ADR-RES ovarian; 9.48% (active) in the assay on T-47D breast; 33% with BT-549 breast. The growth in the assay on MDA-MB-435 melanoma was 63%; with SW-620 colon it was 97.8%; with MCF7 breast, 48.7%; in the assay on HCT-116 colon, 56.2%; with HCC-2998 colon it was 98.2%; in the assay on KM12 colon, 79.1%.

`CCN(CC)CCn1c2ccc(OC)cc2c2sc3cc(O)ccc3c(=O)c21`: the growth is 2.99% (active) in the assay with SR leukemia; 21.2% in the assay on RPMI-8226 leukemia; 30.7% in the assay with OVCAR-8 ovarian; 91% in the assay with OVCAR-5 ovarian; 50.7% in the assay with OVCAR-4 ovarian; 52.3% with SK-OV-3 ovarian. For the same compound, the growth was 26.3% in the assay on IGROV1 ovarian; 38.3% in the assay with OVCAR-3 ovarian; 60% in the assay with HS 578T breast; 27.6% in the assay on NCI/ADR-RES ovarian; 62.5% in the assay on T-47D breast; 62.7% in the assay on BT-549 breast. The growth is 48.8% in the assay on MDA-MB-435 melanoma; 13.3% in the assay on SW-620 colon; 9.43% (active) in the assay with MCF7 breast; 14.2% in the assay with HCT-116 colon; 28.2% in the assay on HCC-2998 colon; 24.6% in the assay on KM12 colon.

As to `COc1ccc(Nc2ncc(I)c(NCCCNC(=O)C3CCC3)n2)cc1`, the growth with SR leukemia was 0.641% (active); in the assay on RPMI-8226 leukemia, 11.4%; in the assay on OVCAR-8 ovarian it was 19.3%; in the assay with OVCAR-5 ovarian, 3.96% (active); in the assay with OVCAR-4 ovarian it was 42.2%; in the assay on SK-OV-3 ovarian, -3.33% (active). Besides, the growth was -20.8% (active) with IGROV1 ovarian; -40.4% (active) in the assay on OVCAR-3 ovarian; 17.1% in the assay with HS 578T breast; 22.2% in the assay with NCI/ADR-RES ovarian; 43% in the assay on T-47D breast; -73.8% (active) in the assay on BT-549 breast. For the same compound, the growth is 49.4% in the assay with MDA-MB-435 melanoma; 12.9% with SW-620 colon; 3.83% (active) in the assay with MCF7 breast; -30.3% (active) in the assay with HCT-116 colon; 25.4% with HCC-2998 colon; 5.46% (active) in the assay on KM12 colon.

`COc1cc2c(c(OC)c1OC)CCC(c1cccc(C(=O)Nc3ccc(Br)cc3)c1)O2` (configuration not stated): the growth is 27.7% in the assay with SR leukemia; 40.5% in the assay on RPMI-8226 leukemia; 71.8% in the assay with OVCAR-8 ovarian; 68.4% in the assay with OVCAR-5 ovarian; 63.8% in the assay on OVCAR-4 ovarian; 72.7% in the assay on SK-OV-3 ovarian. In addition, the growth in the assay on IGROV1 ovarian is 61.2%; in the assay with OVCAR-3 ovarian, 78.8%; in the assay with HS 578T breast it was 78.5%; in the assay with NCI/ADR-RES ovarian, 63.9%; with T-47D breast it was 28.9%; with BT-549 breast it was 69%. The growth is 81.9% in the assay with MDA-MB-435 melanoma; 88.7% with SW-620 colon; 67.1% with MCF7 breast; 60.6% in the assay on HCT-116 colon; 71.5% in the assay on HCC-2998 colon; 65.2% with KM12 colon.

As for `O=C(/C=C/c1ccco1)Nc1ncc(Cc2cc(Cl)ccc2Cl)s1`, the growth in the assay with SR leukemia is 12.1%; in the assay with RPMI-8226 leukemia it was 23%; with OVCAR-8 ovarian it was 14.1%; in the assay on OVCAR-5 ovarian, 34%; in the assay with OVCAR-4 ovarian, 56.8%; in the assay with SK-OV-3 ovarian it was 31.9%. For the same compound, the growth in the assay on IGROV1 ovarian is 21.3%; in the assay on OVCAR-3 ovarian, -44% (active); with HS 578T breast, 8.67% (active); in the assay with NCI/ADR-RES ovarian it was -0.63% (active); in the assay on T-47D breast it was 37.4%; with BT-549 breast it was 17.1%. Besides, the growth with MDA-MB-435 melanoma is -47.3% (active); in the assay on SW-620 colon, 20.6%; in the assay with MCF7 breast, 13.3%; with HCT-116 colon it was 16.3%; in the assay with HCC-2998 colon, 13.9%; with KM12 colon it was 10.4%.

On to `COC12C=C/C(=C(/C(=O)OCc3cncnc3)C(=O)CCCCCCCCC3(OC)C=C/C(=C(/C(=O)OCc4cncnc4)C(=O)CCCCCCCC1)O3)O2`, for which the growth in the assay on SR leukemia is -36% (active); with RPMI-8226 leukemia it was -20.1% (active); in the assay with OVCAR-8 ovarian it was 9.06% (active); with OVCAR-5 ovarian it was -25.6% (active); in the assay with OVCAR-4 ovarian it was -4.86% (active); with SK-OV-3 ovarian, 36.9%. Also, the growth is -59.5% (active) with IGROV1 ovarian; -57.8% (active) with OVCAR-3 ovarian; 26.5% with HS 578T breast; 8.14% (active) in the assay on NCI/ADR-RES ovarian; 10.2% in the assay on T-47D breast; -10.2% (active) in the assay with BT-549 breast. The growth in the assay on MDA-MB-435 melanoma is -49.8% (active); in the assay on SW-620 colon, 4.94% (active); with MCF7 breast, 3.84% (active); in the assay on HCT-116 colon it was -63.8% (active); in the assay with HCC-2998 colon it was -77.5% (active); in the assay with KM12 colon it was -89.2% (active).

As for `Nc1ncnc2c1N=C(c1ccc(F)cc1)CC(c1cccc(Nc3ccnc4cc(Cl)ccc34)c1)N2` (configuration not stated), the growth with SR leukemia was 0.875% (active); with RPMI-8226 leukemia it was 25.9%; with OVCAR-8 ovarian it was 82.2%; in the assay on OVCAR-5 ovarian it was 107%; in the assay with OVCAR-4 ovarian, 76.3%; with SK-OV-3 ovarian it was 98.9%. Moreover, the growth was 74.3% with IGROV1 ovarian; 88.9% in the assay on OVCAR-3 ovarian; 68.3% in the assay on HS 578T breast; 78.2% in the assay with NCI/ADR-RES ovarian; 93.2% with T-47D breast; 99.9% in the assay on BT-549 breast. The growth in the assay on MDA-MB-435 melanoma was 41.8%; with SW-620 colon, 82.8%; in the assay with MCF7 breast, 51.2%; in the assay with HCT-116 colon it was 49.7%; in the assay with HCC-2998 colon, 82.5%; with KM12 colon, 60.9%.
